From PubChem
SMN2 splice enh: increases expression of the SMN2 splice variant. HEK293 SMN2-luciferase splicing reporter, luminescence, 30-36 h. Potency, µM (top dose mostly 46.1 µM), hits mostly activators. actives 2.8% (n = 210,000). AID 1458; further: nearly all actives have a fitted effect of over 55% in size
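qHTS luciferase splicing reporter: luminescence rises when SMN2 exon 7 is included in transfected HEK293 cells. Compound exposure lasted 30-36 h at 37C, with 4.5 mM final sodium butyrate as control, followed by a ONE-Glo read.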
KinaseGlo FLuc: counter-screen: inhibitors of Kinase-Glo firefly luciferase | Q27757 | Kinase-Glo luciferase, ATP luminescence, 8 min | Potency, µM (top dose mostly 38.3 µM), usual class: inhibitors | actives 0.28% (n = 200,000) | AID 1379; further: nearly all actives have a fitted effect of over 60% in size
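Recombinant Kinase-Glo luciferase, 10 uM ATP (linear range), luciferin; imidazole pH 7.2 / KCl / MgCl2 / Tween / BSA buffer; 8 min RT; luminescence.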
FLuc counter: inhibits or activates purified firefly luciferase, miR-21 counter-screen. Potency, µM (titrated, usually from 57.5 µM), usual class: inhibitors. actives 6.9% (n = 360,000). P08659. purified FLuc, Km substrates, luminescence inhibition; further: nearly all actives have a fitted effect of over 55% in size
Target sequence (P08659 whole entry, looked up): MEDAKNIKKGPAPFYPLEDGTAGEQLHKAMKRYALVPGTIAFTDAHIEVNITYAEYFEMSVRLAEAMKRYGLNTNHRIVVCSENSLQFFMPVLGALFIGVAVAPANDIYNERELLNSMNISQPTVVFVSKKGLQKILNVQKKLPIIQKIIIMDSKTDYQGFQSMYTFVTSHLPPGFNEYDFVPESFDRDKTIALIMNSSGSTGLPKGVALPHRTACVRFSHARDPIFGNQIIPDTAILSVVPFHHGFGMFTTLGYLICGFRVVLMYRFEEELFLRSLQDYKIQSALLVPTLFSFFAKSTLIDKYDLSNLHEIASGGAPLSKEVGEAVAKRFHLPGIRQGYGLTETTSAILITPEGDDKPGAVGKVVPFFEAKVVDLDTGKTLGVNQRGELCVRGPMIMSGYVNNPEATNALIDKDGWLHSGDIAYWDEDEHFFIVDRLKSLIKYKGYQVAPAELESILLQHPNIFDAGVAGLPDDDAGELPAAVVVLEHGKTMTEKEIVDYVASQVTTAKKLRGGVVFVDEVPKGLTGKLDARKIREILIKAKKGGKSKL
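Purified P. pyralis luciferase (10nM final) with 10uM D-luciferin and 10uM ATP (Km levels) in 50mM Tris acetate pH 7.5, 10mM Mg acetate, 0.01% Tween-20, 0.05% BSA; qHTS 6-point titration, ~60 µM downward; luminescence read.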
Rab9 prom act: activates the Rab9 promoter | Huh7 Rab9 promoter-luciferase reporter, luminescence, 24 h | actives 2.8% (n = 320,000) | Potency, µM (highest dose often 9.22 µM), most hits filed as activators | AID 485297; further: nearly all actives have a fitted effect of over 60% in size
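Stable Rab9-luc Huh7, 1500 cells/well, 2 h settle; cmpd in DMSO, 24 h, 37 °C/5% CO2; luciferase reagent 10 min RT; luminescence.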
NPC1 prom act: NPC1 promoter activation; Huh7 NPC1 promoter luciferase reporter, 24 h; AID 485313; actives 2.4% (n = 320,000); Potency, µM (titrated, usually from 9.22 µM), actives largely listed as activators; further: nearly all actives have a fitted effect of over 60% in size
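Quantitative HTS used a cell-based reporter: Huh7 cells stably bearing the NPC1 promoter upstream of luciferase were treated with compounds for 24 h, and promoter activation was read as luminescence.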
Hits are given with their value; - = inactive; ? = inconclusive; . = not tested or not shown. Hits are enriched below; roughly 7.3% of the tested compounds scored in any of these assays. The call rests on the fitted dose curve; in most records, active means well fitted curve in the direction sought with a large enough effect; inconclusive means small, poorly fitted or top-dose-only effect, or another doubt; inactive means no such curve, though single readings can be large; an effect the other way counts as inactive or inconclusive.

SMILES	SMN2 splice enh	KinaseGlo FLuc	FLuc counter	Rab9 prom act	NPC1 prom act
COc1ccc(-c2nc(CSCC(=O)NCc3ccc4c(c3)OCO4)c(C)o2)cc1	-	-	27µM	-	-
Cc1cc(=O)oc2cc(OCC(=O)Nc3c(C(C)C)cccc3C(C)C)ccc12	-	.	-	.	.
O=c1sc2ccccc2n1COc1ccc(Cl)cc1	-	-	19µM	?	-
CCCC1c2ccc(C)n2CCN1C(=O)Nc1ccccc1Cl (centres undefined)	?	-	12µM	-	-
Cc1ccc(N/C=C/C(=O)C(C)(C)C)c(O)c1	-	-	19µM	-	-
CC1CCN(C(=O)CN2C(=O)c3ccccc3S2(=O)=O)CC1	-	-	-	2.5µM	3.5µM
CC(C)CC(=O)Nc1ccc2c(c1)oc1ccccc12	5.6µM	-	2.1µM	1µM	1µM
O=C(CN1C(=O)c2ccccc2S1(=O)=O)c1ccc(OC(F)F)cc1	.	.	12µM	-	-
COc1ccc(-c2nc(CSCC(=O)NCCc3ccc(C)cc3)c(C)o2)cc1OC	-	.	-	.	.
CCOc1ccc(-n2c(SCc3nc(-c4ccc(OC)cc4)no3)nnc2-c2ccncc2)cc1	-	.	-	.	.
Cc1ccc(C(=O)Nc2ccc(C(=O)/C=C/c3cccs3)cc2)cc1	-	-	12µM	?	?
O=C(Nc1ccc(N2CCOCC2)cc1)c1nc2ccccc2s1	.	.	0.24µM	0.1µM	0.1µM
O=C(O)Cn1cc(/C=C2\SC(=O)N(c3ccccc3)C2=O)c2ccccc21	-	-	12µM	-	-
Cc1ccc(NC(=O)N2CCc3ccccc32)cc1C	1.41µM	-	0.675µM	0.316µM	0.501µM
COc1ccc(Cn2ccc3nc(C)c(C(=O)Nc4ccc(OC)cc4)cc3c2=O)cc1	.	.	-	.	.
O=[N+]([O-])c1cccc(N/N=C/c2cccc(O)c2O)c1	?	-	15µM	-	-
Cc1ccccc1OCC(=O)Nc1nc2ccccc2[nH]1	18µM	-	3.4µM	2.2µM	?
Cc1cccc(NC(=O)CSc2nnc3scc(-c4ccccc4)n23)c1	-	.	-	.	.
COc1ccc2c(CNC3CCCC3)c(C(=O)O)n(Cc3ccccc3C)c2c1	.	.	-	.	.
Cc1ccc(C(=O)O/N=C(\N)Cc2ccc([N+](=O)[O-])cc2)c(Cl)c1	.	.	21µM	-	-
COc1ccc(N2C(=O)c3ccccc3NC2c2ccc(OC)c(Cn3cc([N+](=O)[O-])cn3)c2)cc1 (centres undefined)	.	.	-	?	2.8µM
COc1ccc2c(=O)c(-c3ccc4c(c3)OCO4)coc2c1	11µM	?	0.67µM	0.4µM	0.35µM
C=CCNc1nc(-c2ccc(Cl)cc2)cs1	25.1µM	-	1.35µM	2µM	2.82µM
Cc1ccc(C(=O)CSc2ccc(-c3ccncc3)nn2)cc1	-	-	-	-	-
CC(C)c1ccc(Nc2c(-c3ccc(N(C)C)cc3)nc3cnccn23)cc1	-	.	?	.	.
SMILES	SMN2 splice enh	KinaseGlo FLuc	FLuc counter	Rab9 prom act	NPC1 prom act
COc1ccc(CNC(=O)C(CC(C)C)NS(=O)(=O)c2ccc3c(c2)CCN3C(C)=O)cc1 (centres undefined)	-	.	-	.	.
Cc1cccc(CCNC(=O)c2ccc3c(c2)nc2n3CCOC2)c1	.	.	15µM	.	.
CC(=O)N(C)c1ccc(N=NC2C(=O)N(C(N)=S)N=C2C)cc1 (centres undefined)	.	.	3µM	-	0.5µM
O=C(O)CCCNc1cc(N2CCN(C(=O)c3ccco3)CC2)c2noc3c2c1C(=O)c1ccccc1-3	.	.	?	-	-
COc1cccc(Nc2nnc(SCN3C(=O)c4ccccc4C3=O)s2)c1	-	-	-	-	-
CSc1ncccc1C(=O)OCC(=O)c1ccccc1Br	-	-	8.5µM	-	-
Cc1cccc(N(CC(=O)NCCSc2ccc(Cl)cc2)S(C)(=O)=O)c1C	-	.	-	.	.
COc1ccc(CCNC(=O)C(=O)NCC(c2ccc3c(c2)OCO3)N2CCOCC2)cc1OC (centres undefined)	.	.	-	.	.
COc1ccc(CCNC(=O)c2c(C)oc3ncn(CC(C)C)c(=O)c23)c(OC)c1	.	.	-	.	.
Cn1cc(Cl)c(-c2nc3ccccc3[nH]2)n1	16µM	-	17µM	3.5µM	2.5µM
Cc1cc(-c2nnc(SCC(=O)Nc3ccc(C)c(C)c3)n2N)n[nH]1	.	.	11µM	-	-
COc1cccc(N/C=C/C(=O)c2ccc(OC)c(OC)c2)c1	.	.	1.35µM	?	3.55µM
Cn1cc(/C=C2/SC(=O)N(c3ccccc3)C2=O)c2ccccc21	-	-	6µM	6.3µM	?
CC1=NN(C(N)=S)C(=O)C1N=Nc1cccc(Cl)c1 (centres undefined)	.	.	17µM	?	?
Nc1c(-c2ccccc2)cnn1-c1cccc(Cl)c1	.	.	3.4µM	1.4µM	1.1µM
Cc1ccccc1CC(=O)Nc1ccc2c(c1)CCC2	.	.	?	-	-
COc1cccc(-c2nc(S(=O)(=O)c3ccccc3)c(N3CCC(C)CC3)o2)c1	-	.	-	.	.
O=C(Nc1nc(-c2ccc(Br)cc2)cs1)c1cccnc1	-	-	-	-	-
CNC(=S)Nc1cccc(-c2cnc3ccccc3n2)c1	.	.	17µM	?	?
Clc1ccc(OCc2cc(-c3ccccc3)no2)c(Cl)c1	0.5µM	-	0.38µM	0.63µM	0.5µM
COc1cccc([C@@H]2Oc3ccc(OC)cc3C[C@H]2OC(=O)N[C@H]2CCCc3ccccc32)c1	-	-	.	.	.
C=C(C)C(=O)/C=C/C=C/c1ccccc1	-	-	.	.	.
COc1ccc(N2CCN(C(=O)CN3CCSc4ccccc43)CC2)cc1	.	.	-	.	.
COC(=O)c1[nH]c2ccc(Br)cc2c1NC(=O)CN1CCCc2ccccc21	-	-	-	-	-
CCCc1ccc2oc(C(=O)N(Cc3ccncc3)CC3CCCO3)c(C)c2c1 (centres undefined)	.	.	-	-	-
SMILES	SMN2 splice enh	KinaseGlo FLuc	FLuc counter	Rab9 prom act	NPC1 prom act
CC1CCCCN1CCNC(=O)c1ccc(Cn2c(SCc3ccccc3)nc3cccnc32)cc1 (centres undefined)	-	.	13.5µM	.	.
Cc1csc(=S)n1-c1ccccc1	-	-	-	-	-
CCOc1ccc(CCNC(=O)Cn2nc(CC)n3c(cc4ccccc43)c2=O)cc1	-	.	-	.	.
COc1ccc(Nc2nnc(-c3ccc(C)c(S(=O)(=O)N4CCN(C)CC4)c3)c3ccccc23)cc1	-	.	17µM	.	.
Cc1sc2ncnc(N/N=C/c3ccccc3O)c2c1C	-	-	21.3µM	-	-
COc1ccc(NC(=O)n2nc(OC(=O)c3cccs3)cc2N)cc1	.	.	17µM	-	-
COc1ccc(N=Nc2nc3ccc(Br)cc3n2C)cc1	?	?	0.38µM	2.5µM	2.8µM
Cc1c(F)cccc1NS(=O)(=O)c1cccs1	.	.	-	.	.
O=C(C[n+]1cc(-c2ccc(F)cc2)n2c1CCC2)c1cccs1	.	.	2.4µM	2.5µM	3.2µM
O=C(Nc1ccccc1C(=O)O)c1ccc(NC(=O)C2CCCO2)cc1 (centres undefined)	.	.	6.7µM	-	-
Cc1sc2ncnc(N/N=C/c3ccc(O)cc3)c2c1C	-	-	19µM	-	-
CC1=C(C(=O)Nc2ccc(F)cc2F)C2(CCCCCC2)OC1=O	.	.	-	.	.
O=C(Cn1c(=O)nc(-c2ccccc2)c2cc(Cl)ccc21)Nc1ccc(F)c(Cl)c1	-	.	-	.	.
O=C(OCC(=O)N1CCOCC1)c1ccc2c(c1)OCCO2	-	-	-	-	-
CSC1=NC(=O)/C(=C/c2ccc(SC)cc2)S1	-	-	9.53µM	-	-
COc1ccc(OCc2cc(C(=O)NC(C)Cc3cnccn3)no2)c(Cl)c1 (centres undefined)	.	.	19µM	?	?
Cc1ccc(C)c(NC(=S)Nc2ncccc2C)c1	.	-	17µM	?	-
